For some of these results: Measured potencies and affinities stand elsewhere.
Experiments:
Set-up in all cases: scale not given: direction of the effect not stated beside the values
[1] = molecular target: Protein translocase subunit SecA (Escherichia coli (strain K12)) (UniProt P10408); assay: Assay to Identify E. coli SecA ATPase Inhibitors; assay type: functional; details: 30 µM
[2] = molecular target: T1, Ubiquitin-activating enzyme e1, putative (Leishmania donovani (strain BPK282A1)) (UniProt E9BSI1); assay: Leishmania donovani Ubiquitin Activating Enzyme (LdE1); assay type: functional; details: 30 µM
T1 sequence (whole entry): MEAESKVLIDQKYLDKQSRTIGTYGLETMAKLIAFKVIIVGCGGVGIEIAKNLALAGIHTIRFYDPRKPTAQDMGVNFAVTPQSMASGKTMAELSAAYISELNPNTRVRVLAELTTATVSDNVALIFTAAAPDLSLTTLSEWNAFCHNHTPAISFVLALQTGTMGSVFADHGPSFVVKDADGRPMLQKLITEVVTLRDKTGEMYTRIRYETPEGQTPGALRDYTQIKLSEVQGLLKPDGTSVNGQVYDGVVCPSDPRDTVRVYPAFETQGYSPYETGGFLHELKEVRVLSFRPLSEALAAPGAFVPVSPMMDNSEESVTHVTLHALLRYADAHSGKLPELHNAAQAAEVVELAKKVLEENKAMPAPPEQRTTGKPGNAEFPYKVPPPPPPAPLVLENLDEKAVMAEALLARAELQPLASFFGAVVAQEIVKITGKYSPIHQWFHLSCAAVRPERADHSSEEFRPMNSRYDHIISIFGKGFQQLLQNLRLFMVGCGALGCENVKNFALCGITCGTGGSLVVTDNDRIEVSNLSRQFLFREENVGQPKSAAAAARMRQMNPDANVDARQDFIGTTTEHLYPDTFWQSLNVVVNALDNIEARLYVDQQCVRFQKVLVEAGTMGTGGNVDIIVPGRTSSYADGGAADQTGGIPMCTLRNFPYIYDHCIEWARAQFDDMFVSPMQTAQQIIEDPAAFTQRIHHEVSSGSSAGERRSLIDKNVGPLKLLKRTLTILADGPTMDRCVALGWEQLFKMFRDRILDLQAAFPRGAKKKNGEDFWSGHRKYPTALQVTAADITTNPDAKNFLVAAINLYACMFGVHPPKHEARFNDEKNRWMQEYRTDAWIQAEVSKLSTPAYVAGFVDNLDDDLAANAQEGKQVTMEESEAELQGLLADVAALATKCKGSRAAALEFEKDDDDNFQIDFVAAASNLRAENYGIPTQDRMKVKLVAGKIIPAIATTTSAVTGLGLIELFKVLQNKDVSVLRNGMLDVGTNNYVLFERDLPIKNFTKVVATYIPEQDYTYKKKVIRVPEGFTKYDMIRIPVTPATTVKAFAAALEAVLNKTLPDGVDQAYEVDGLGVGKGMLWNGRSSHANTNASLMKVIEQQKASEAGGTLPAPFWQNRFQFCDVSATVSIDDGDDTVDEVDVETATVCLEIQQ

[3] = molecular target: Sialic acid-binding Ig-like lectin 9 (Homo sapiens) (UniProt Q9Y336); assay: Hs-Siglec9 ALPHAscreen SOP 20170721; details: 10 µM
Trypanosoma cruzi = assay: Trypanosoma cruzi phosphomannomutase and mannose-1-phosphate guanylyltransferase assay; assay type: functional; details: 10 µM
[4] = molecular target: T2, Arginase-2, mitochondrial (Homo sapiens) (UniProt P78540); assay: in vitro enzyme assay to detect the production of urea directly proportional to the activity of Arginase II; assay type: functional; details: 33.3 µM; also: in the data most compounds retested in dose-response had high values
T2 sequence (whole entry): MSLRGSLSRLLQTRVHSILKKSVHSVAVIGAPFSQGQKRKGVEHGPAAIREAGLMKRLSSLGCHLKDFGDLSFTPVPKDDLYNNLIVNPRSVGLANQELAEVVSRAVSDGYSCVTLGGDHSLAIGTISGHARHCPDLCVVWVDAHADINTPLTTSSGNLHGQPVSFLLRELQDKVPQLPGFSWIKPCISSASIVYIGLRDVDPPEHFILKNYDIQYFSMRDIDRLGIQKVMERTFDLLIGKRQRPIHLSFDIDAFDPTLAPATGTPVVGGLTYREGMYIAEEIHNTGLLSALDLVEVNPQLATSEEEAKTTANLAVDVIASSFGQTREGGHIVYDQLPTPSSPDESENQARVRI

[5] = molecular target: T3, Proteasome subunit beta (Trypanosoma cruzi) (UniProt O96673); assay: Trypanosoma cruzi proteasome chymotrypsin-like activity (TcProtChymo) assay.; also: in the data most compounds retested in dose-response had high values; assay type: functional; details: 9.37 µM
T3 sequence (whole entry): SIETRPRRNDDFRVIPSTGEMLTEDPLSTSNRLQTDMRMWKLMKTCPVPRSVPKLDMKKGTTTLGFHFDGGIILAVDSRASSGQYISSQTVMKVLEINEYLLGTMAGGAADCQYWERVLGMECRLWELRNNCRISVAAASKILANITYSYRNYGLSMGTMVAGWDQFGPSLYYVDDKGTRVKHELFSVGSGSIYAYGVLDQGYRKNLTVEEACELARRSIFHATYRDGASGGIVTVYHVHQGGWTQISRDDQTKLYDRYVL

Homo sapiens = organism: Homo sapiens; assay: To identify inhibition of the IFN signalling (Jak-Stat) pathway via expression of an eGFP reporter gene under the control of an IFN-stimulated response element (ISRE) containing MxA promoter.; assay type: functional; details: 30 µM
[6] = molecular target: T4, Tyrosyl-tRNA synthetase, putative (Trypanosoma cruzi (strain CL Brener)) (UniProt Q4DSP6); assay: Trypanosoma cruzi tyrosyl tRNA synthetase (TcYRS) _High Tyrosine SOP; assay type: functional; details: 30 µM; also: in the data most compounds retested in dose-response had high values
T4 sequence (whole entry): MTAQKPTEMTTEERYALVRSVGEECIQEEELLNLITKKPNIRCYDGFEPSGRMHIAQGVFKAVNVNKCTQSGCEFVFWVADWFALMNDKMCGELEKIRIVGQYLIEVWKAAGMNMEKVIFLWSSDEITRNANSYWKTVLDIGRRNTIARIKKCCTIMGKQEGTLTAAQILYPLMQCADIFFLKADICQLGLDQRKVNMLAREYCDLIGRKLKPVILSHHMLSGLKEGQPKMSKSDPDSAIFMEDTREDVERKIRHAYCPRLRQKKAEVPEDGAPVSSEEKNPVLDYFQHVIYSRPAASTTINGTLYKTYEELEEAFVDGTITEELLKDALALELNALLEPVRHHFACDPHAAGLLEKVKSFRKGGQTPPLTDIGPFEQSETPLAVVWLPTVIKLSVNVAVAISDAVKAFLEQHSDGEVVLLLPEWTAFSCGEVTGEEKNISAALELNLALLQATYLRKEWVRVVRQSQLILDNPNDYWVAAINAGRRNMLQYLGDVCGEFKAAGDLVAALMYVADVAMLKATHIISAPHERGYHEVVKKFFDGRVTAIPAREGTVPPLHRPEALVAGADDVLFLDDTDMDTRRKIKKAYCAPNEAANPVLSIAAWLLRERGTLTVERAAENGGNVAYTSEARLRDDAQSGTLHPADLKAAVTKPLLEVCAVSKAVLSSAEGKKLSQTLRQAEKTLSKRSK

[7] = molecular target: T4, Tyrosyl-tRNA synthetase, putative (Trypanosoma cruzi (strain CL Brener)); assay: Trypanosoma cruzi tyrosyl tRNA synthetase (TcYRS) SOP; assay type: functional; details: 30 µM
[8] = molecular target: Chromo domain-containing protein 1 (Saccharomyces cerevisiae (strain ATCC 204508 / S288c) (Baker's yeast)) (UniProt P32657); assay: ScCHD-1 Enzyme Inhibition Assay; assay type: functional; details: 30 µM; also: in the data most compounds retested in dose-response had high values
Sequence of Chromo domain-containing protein 1 (Saccharomyces cerevisiae (strain ATCC 204508 / S288c) (Baker's yeast)) (P32657 whole entry, the tested form may be a part): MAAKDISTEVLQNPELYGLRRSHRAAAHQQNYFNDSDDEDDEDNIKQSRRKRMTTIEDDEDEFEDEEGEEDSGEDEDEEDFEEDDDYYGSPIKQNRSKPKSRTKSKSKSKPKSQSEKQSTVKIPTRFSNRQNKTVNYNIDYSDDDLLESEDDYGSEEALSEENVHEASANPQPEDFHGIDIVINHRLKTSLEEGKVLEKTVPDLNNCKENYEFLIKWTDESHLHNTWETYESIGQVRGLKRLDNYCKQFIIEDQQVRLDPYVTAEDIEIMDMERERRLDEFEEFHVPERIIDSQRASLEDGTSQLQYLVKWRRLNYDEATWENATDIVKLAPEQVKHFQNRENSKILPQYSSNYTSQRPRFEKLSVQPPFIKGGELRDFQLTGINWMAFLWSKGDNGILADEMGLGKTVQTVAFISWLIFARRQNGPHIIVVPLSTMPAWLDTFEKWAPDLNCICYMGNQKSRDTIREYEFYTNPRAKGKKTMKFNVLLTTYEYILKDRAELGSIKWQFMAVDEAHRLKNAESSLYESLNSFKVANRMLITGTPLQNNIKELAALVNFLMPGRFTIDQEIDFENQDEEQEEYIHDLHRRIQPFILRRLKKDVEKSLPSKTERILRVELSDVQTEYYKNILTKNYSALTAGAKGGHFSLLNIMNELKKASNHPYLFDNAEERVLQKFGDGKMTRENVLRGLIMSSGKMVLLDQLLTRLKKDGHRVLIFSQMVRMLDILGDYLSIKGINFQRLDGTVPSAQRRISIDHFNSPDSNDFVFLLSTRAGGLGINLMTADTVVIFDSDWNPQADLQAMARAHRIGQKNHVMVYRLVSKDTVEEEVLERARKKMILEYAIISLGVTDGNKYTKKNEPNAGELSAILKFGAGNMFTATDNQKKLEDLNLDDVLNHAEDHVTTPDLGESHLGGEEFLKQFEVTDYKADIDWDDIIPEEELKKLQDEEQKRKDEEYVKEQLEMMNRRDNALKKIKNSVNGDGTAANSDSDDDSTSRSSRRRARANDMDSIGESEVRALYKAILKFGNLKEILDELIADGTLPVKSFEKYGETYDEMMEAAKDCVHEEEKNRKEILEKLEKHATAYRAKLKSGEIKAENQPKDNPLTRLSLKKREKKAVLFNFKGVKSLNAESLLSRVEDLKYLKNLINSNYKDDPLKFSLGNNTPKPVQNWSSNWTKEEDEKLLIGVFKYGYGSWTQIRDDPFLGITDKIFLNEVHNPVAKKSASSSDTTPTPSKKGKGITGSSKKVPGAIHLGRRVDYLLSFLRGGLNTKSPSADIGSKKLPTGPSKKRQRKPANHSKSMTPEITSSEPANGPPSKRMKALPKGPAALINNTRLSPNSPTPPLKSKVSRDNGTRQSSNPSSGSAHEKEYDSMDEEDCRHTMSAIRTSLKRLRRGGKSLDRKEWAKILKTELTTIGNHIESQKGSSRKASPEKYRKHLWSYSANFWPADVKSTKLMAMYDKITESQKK

Sequence of Protein translocase subunit SecA (Escherichia coli (strain K12)) (P10408 whole entry): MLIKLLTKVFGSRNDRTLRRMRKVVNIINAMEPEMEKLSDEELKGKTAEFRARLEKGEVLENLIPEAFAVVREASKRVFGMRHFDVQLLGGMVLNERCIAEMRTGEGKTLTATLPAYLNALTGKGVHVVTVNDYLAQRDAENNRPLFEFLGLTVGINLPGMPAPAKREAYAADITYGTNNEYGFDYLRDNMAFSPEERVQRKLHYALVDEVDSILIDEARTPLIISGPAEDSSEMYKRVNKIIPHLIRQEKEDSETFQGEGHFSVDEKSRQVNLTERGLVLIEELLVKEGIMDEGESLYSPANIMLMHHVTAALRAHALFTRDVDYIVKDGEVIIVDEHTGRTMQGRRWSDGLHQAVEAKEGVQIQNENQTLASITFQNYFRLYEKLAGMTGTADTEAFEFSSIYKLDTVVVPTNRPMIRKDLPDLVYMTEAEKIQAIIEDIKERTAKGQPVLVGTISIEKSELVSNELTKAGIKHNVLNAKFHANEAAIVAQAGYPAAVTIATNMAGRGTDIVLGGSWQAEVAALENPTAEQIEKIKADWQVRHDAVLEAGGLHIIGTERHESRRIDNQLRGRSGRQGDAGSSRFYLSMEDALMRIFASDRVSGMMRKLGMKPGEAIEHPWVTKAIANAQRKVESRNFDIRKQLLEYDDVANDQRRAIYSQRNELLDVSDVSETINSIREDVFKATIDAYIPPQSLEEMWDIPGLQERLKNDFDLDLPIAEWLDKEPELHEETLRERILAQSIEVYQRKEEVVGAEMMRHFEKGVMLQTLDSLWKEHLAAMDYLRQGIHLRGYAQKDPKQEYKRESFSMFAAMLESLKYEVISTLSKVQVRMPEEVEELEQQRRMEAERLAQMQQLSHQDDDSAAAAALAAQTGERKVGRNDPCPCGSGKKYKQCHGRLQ
Sequence of Sialic acid-binding Ig-like lectin 9 (Homo sapiens) (Q9Y336 whole entry): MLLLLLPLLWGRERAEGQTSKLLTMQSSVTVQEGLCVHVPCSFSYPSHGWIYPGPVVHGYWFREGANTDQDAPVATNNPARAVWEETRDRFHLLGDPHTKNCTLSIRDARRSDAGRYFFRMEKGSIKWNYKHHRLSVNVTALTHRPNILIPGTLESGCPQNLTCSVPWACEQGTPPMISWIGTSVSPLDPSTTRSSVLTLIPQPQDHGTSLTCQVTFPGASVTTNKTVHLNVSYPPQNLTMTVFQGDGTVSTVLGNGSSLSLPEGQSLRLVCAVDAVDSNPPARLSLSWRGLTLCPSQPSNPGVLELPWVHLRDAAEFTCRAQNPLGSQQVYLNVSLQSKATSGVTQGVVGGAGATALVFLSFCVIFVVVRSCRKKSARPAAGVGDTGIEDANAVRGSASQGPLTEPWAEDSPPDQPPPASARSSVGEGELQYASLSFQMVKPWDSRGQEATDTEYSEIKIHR

Row | SMILES | Percent Effect [1] | Percent Effect [2] | Percent Effect [3] | Percent Effect (Trypanosoma cruzi) | Percent Effect [4] | Percent Effect [5] | Percent Effect (Homo sapiens) | Percent Effect [6] | Percent Effect [7] | Percent Effect [8]
1 | COc1ccc(F)cc1C(C)NC(=O)Cn1ccc(=O)n(C)c1=O (stereo not given) | 2.28% | 13% | 2.06% | 2.05% | 5.94% | 9.82% | -0.632% | 9.8% | 21.2% | -4.5%
2 | Cc1ncc(S(C)(=O)=O)c(C2CCCNC2)n1 (stereo not given) | -0.171% | 2.7% | 5.3% | -2.81% | 1.75% | 8.39% | 18.1% | 6.92% | 12.2% | 111%
3 | NC[C@H]1CC[C@H](C(NC(=O)c2ccccn2)c2ccccn2)CC1 (stereo not given in full) | 0.0974% | 14.7% | 1.2% | -1.58% | 0.443% | 15.6% | 8.78% | 4.23% | 22.5% | -24.4%
4 | CCCN1CCCn2nc(CNS(=O)(=O)c3cccc(C#N)c3)cc2C1 | -7.29% | 8.11% | 11.2% | 1.84% | 2.45% | 19.4% | 9.83% | 6.92% | 21.9% | 95%

From ChEMBL document CHEMBL3988442, “University of Dundee, Small-Polar-MMV Screening Library” (2021)
